Holding throughout (assay): NCI-60 one-dose screen, 48 h (100 = growth as untreated, 0 = no growth, -100 = all killed)
The subject of one experiment is HCT-15 colon. The following applies: 10 µM.
In the next experiment the test system is HT29 colon. Conditions: 10 µM.
For another experiment, the system named is SNB-75 CNS. The following applies: 10 µM.
The subject of a further experiment is SNB-19 CNS. The following applies: 10 µM.
A further experiment has as its system U251 CNS. The following applies: 10 µM.
A further experiment relates to PC-3 prostate. Conditions: 10 µM.
The next experiment has as its system SK-MEL-5 melanoma. The following applies: 10 µM.
The next experiment deals with UACC-62 melanoma.
Another experiment concerns LOX IMVI melanoma. The following applies: 10 µM.
The next experiment concerns SK-MEL-28 melanoma. Conditions: 10 µM.

Where “and” joins values, the source holds several entries; their conditions need not be identical. Equal values may be shown once. About 83,000 compounds went through this panel and 20% of them were active in at least one assay; those are over-represented in the sample as a whole.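 The endpoint reported here, percent growth, reads 100 for growth as untreated, 0 for no net growth and -100 for all cells dead.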 Values without a mark were called inactive. Calls of active or inactive are those of the source. How the source made its calls: active means growth percent below 10; inactive means the rest.

Take `N#C/C(=C\c1cc(O)c(O)c(O)c1)C(N)=O`: the growth was 88.6% in the experiment with HCT-15 colon; 103% with HT29 colon; -17.7% (active) in the experiment on SNB-75 CNS; 101% with SNB-19 CNS; 93% with U251 CNS; 46.5% in the experiment on PC-3 prostate. For the same compound, the growth with SK-MEL-5 melanoma is 101%; in the experiment with UACC-62 melanoma (10 µM unless noted), 98.1%; in the experiment with LOX IMVI melanoma it was 92.3%.

On to `CCN=c1cc2sc3cc(NCC)c(C)cc3nc-2cc1C`, for which the growth was 8.95% (active) in the experiment with HCT-15 colon; 16.7% in the experiment on HT29 colon; 52% in the experiment with SNB-75 CNS; 4.67% (active) with SNB-19 CNS; 10.7% in the experiment with U251 CNS; 3.93% (active) in the experiment with PC-3 prostate. Moreover, the growth was -56.9% (active) with SK-MEL-5 melanoma, 61.3% in the experiment with UACC-62 melanoma (10 µM unless noted), 2.17% (active) in the experiment on LOX IMVI melanoma and 60.4% in the experiment with SK-MEL-28 melanoma.

With `S=c1[nH]ccn1-c1ccccc1Cl`, the growth was 107% in the experiment on HCT-15 colon; 104% with HT29 colon; 95.4% in the experiment on SNB-75 CNS; 102% with SNB-19 CNS; 99.2% in the experiment with U251 CNS; 95.2% in the experiment with PC-3 prostate. Besides, the growth was 112% in the experiment with SK-MEL-5 melanoma, 107% with UACC-62 melanoma (10 µM unless noted), 100% in the experiment on LOX IMVI melanoma and 101% in the experiment on SK-MEL-28 melanoma.

For `CC(=O)OCC1=CC2OC(=O)C3=COC(OC4OC(CO)C(O)C(O)C4O)C1C32` (centres undefined), the growth is 112% in the experiment on HCT-15 colon; 106% with HT29 colon; 104% with SNB-75 CNS; 111% in the experiment with SNB-19 CNS; 101% in the experiment with U251 CNS; 110% in the experiment on PC-3 prostate. Besides, the growth in the experiment on SK-MEL-5 melanoma is 104%; with UACC-62 melanoma (10 µM) it was 102%; in the experiment on UACC-62 melanoma (100 µM) it was 77.3% and 98.7%; in the experiment with LOX IMVI melanoma, 111%.

On to `Cc1ccc(CCCC(=O)O)c(C)c1`, for which the growth in the experiment on HCT-15 colon is 99%; in the experiment with HT29 colon, 98.8%; with SNB-75 CNS, 79.2%; in the experiment on SNB-19 CNS, 101%; with U251 CNS, 94.1%; with PC-3 prostate it was 97.1%. For the same compound, the growth in the experiment with SK-MEL-5 melanoma is 102%; in the experiment with UACC-62 melanoma (10 µM unless noted), 102%; in the experiment on LOX IMVI melanoma it was 99.3%; in the experiment on SK-MEL-28 melanoma, 98.1%.

`Cc1cc(Cc2cc(C)c(N)cc2N)c(N)cc1N`: the growth in the experiment on HCT-15 colon was 103%; with HT29 colon it was 95.9%; with SNB-75 CNS it was 91.4%; in the experiment on SNB-19 CNS, 96.3%; in the experiment with U251 CNS, 88.9%; with PC-3 prostate, 85.4%. Moreover, the growth in the experiment on SK-MEL-5 melanoma is 91.9%; in the experiment on UACC-62 melanoma (10 µM unless noted) it was 95.5%; in the experiment on LOX IMVI melanoma, 87.3%; with SK-MEL-28 melanoma it was 112%.

With `CCOC(=O)c1cc2cccc(OC)c2oc1=O`, the growth is 97.3% in the experiment on HCT-15 colon; 113% with HT29 colon; 99.5% in the experiment on SNB-75 CNS; 105% in the experiment with SNB-19 CNS; 105% in the experiment on U251 CNS; 106% in the experiment with PC-3 prostate. Moreover, the growth with SK-MEL-5 melanoma is 105%; in the experiment with UACC-62 melanoma (10 µM unless noted), 89.8%; in the experiment on LOX IMVI melanoma, 104%; with SK-MEL-28 melanoma it was 116%.

With `N#CCCc1ccc(O)cc1`, the growth in the experiment with HCT-15 colon was 95.1%; in the experiment on HT29 colon it was 108%; in the experiment with SNB-75 CNS, 88.3%; with SNB-19 CNS it was 110%; with U251 CNS, 96.9%; in the experiment with PC-3 prostate, 102%. In addition, the growth in the experiment on SK-MEL-5 melanoma is 105%; in the experiment with UACC-62 melanoma (10 µM unless noted), 102%; in the experiment on LOX IMVI melanoma it was 107%; with SK-MEL-28 melanoma it was 105%.

Take `CC(=O)OC1CC2C(C)(C)OC3CC(=O)OCC32C2CCC3(C)C(=CCC3c3ccoc3)C12C` (centres undefined): the growth with HCT-15 colon was 108%; in the experiment on HT29 colon, 102%; in the experiment on SNB-75 CNS, 97%; with SNB-19 CNS, 101%; in the experiment on U251 CNS, 107%; with PC-3 prostate, 105%. The growth is 92.5% with SK-MEL-5 melanoma, 72.1% in the experiment on UACC-62 melanoma (10 µM unless noted), 98.4% in the experiment on LOX IMVI melanoma and 86.9% with SK-MEL-28 melanoma.

As to `COC(=O)/C=C/C(=O)NC(N)=O`, the growth was 96.3% in the experiment with HCT-15 colon; 102% in the experiment on HT29 colon; 76.2% in the experiment on SNB-75 CNS; 104% in the experiment with SNB-19 CNS; 96.8% in the experiment on U251 CNS; 96.5% in the experiment with PC-3 prostate. Also, the growth was 104% with SK-MEL-5 melanoma, 101% in the experiment on UACC-62 melanoma (10 µM unless noted), 97.1% with LOX IMVI melanoma and 97.8% with SK-MEL-28 melanoma.

For `CCc1ccc(/C(C#N)=C/C=C/c2ccccc2)cc1`, the growth is 38.7% in the experiment on HCT-15 colon; -5.6% (active) in the experiment on HT29 colon; 0.0202% (active) in the experiment on SNB-75 CNS; 59.5% in the experiment with SNB-19 CNS; 21.3% in the experiment with U251 CNS; 19% in the experiment on PC-3 prostate. The growth with SK-MEL-5 melanoma was 9.25% (active); in the experiment on UACC-62 melanoma (10 µM unless noted) it was 29.6%; in the experiment on LOX IMVI melanoma it was 44%; in the experiment on SK-MEL-28 melanoma, 51.8%.

As to `CCOc1ccc(I)cc1`, the growth in the experiment on HCT-15 colon is 103%; in the experiment on HT29 colon, 106%; in the experiment with SNB-75 CNS it was 91.4%; in the experiment with SNB-19 CNS, 104%; in the experiment on U251 CNS, 103%; with PC-3 prostate it was 88.4%. In addition, the growth was 118% with SK-MEL-5 melanoma, 95.2% in the experiment on UACC-62 melanoma (10 µM unless noted), 100% with LOX IMVI melanoma and 107% with SK-MEL-28 melanoma.

In the case of `CCOC(=O)Nc1nn[nH]n1`, the growth was 91.7% in the experiment on HCT-15 colon; 110% in the experiment with HT29 colon; 94.8% in the experiment on SNB-75 CNS; 99.5% with SNB-19 CNS; 115% with U251 CNS; 96.8% in the experiment with PC-3 prostate. In addition, the growth is 103% with SK-MEL-5 melanoma, 99.3% in the experiment with UACC-62 melanoma (10 µM unless noted), 92.9% with LOX IMVI melanoma and 115% with SK-MEL-28 melanoma.
